Test results as given in article PMC7826789 (International Journal of Molecular Sciences, 2021).

Tested on: CLK1

Q: With `CCOc1ccc2c(-c3ccnc(Nc4cc(OC)cc(C(F)(F)F)c4)n3)cnn2n1` [GW807982X] as the molecule, how does the Kinases covered read?
A: CLK1

Q: `CC(C)C(=O)N[C@@H]1CCN(C(=O)Nc2nc3c(s2)-c2nc(-c4ccccc4Cl)ncc2CC3)C1` [BI00047804] was tested. Which Kinases covered did it give?
A: CLK1

Q: How did the Kinases covered turn out when `CNC(=O)c1c(F)cccc1Nc1nc(Nc2cc3c(cc2OC)CCN3C(=O)CN(C)C)nc2[nH]ccc12` [GSK1838705] was run?
A: CLK1

Q: `CCCNC(=O)c1ccc(Nc2ncc(C(F)(F)F)c(Nc3ccccc3C(C)=O)n2)c(Br)c1` [BI00801818] was tested. Which Kinases covered did it give?
A: CLK1

Q: How did the Kinases covered turn out when `CCOc1ccc2c(-c3ccnc(Nc4cccc(C(F)(F)F)c4)n3)cnn2n1` [GW811761X] was run?
A: CLK1

Tested on: CLK2

Q: How did the Kinases covered turn out when `CCOc1ccc2c(-c3ccnc(Nc4cc(OC)cc(C(F)(F)F)c4)n3)cnn2n1` [GW807982X] was run?
A: CLK2

Q: For `NS(=O)(=O)c1ccc(N/N=C2\C(=O)Nc3ccc(C(=O)NCCc4c[nH]cn4)cc32)cc1` [GW300660X], which Kinases covered is on record?
A: CLK2

Q: For `CNC(=O)c1c(F)cccc1Nc1nc(Nc2cc3c(cc2OC)CCN3C(=O)CN(C)C)nc2[nH]ccc12` [GSK1838705], which Kinases covered is on record?
A: CLK2

Q: For `CCOc1ccc2c(-c3ccnc(Nc4cccc(C(F)(F)F)c4)n3)cnn2n1` [GW811761X], which Kinases covered is on record?
A: CLK2

Q: `COc1ccc2c(-c3ccnc(Nc4cccc(OC(F)(F)F)c4)n3)cnn2n1` [GW810372X] was tested. Which Kinases covered did it give?
A: CLK2
